According to PubChem BioAssay AID1159580 (chemical genetic matrix, 2015):
Screen size: about 5,500 compounds; about 2,000 (36%) were called active. Roughly 18% stayed inconclusive and do not appear here. Cut-off read from the data, not from the text of the source: active = normalized growth mostly below about 0.91 (no sharp cut-off); inconclusive = no clear call, values can overlap the other calls; inactive = mostly above about 0.92. This is one part of the list.

Assay: chemical genetic growth profiling, strain panel (AID 1159580);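 note: tested at 20 µM; growth read once vehicle control cultures reached saturation at 30 °C; 1 = growth at the plate median or of vehicle wells; lower values mean less growth of the strain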
Conditions: growth OD

Measured: normalized growth

CNc1ccc(C(=O)CC(O)CCC(C)C2OC(=O)CC(O)CC(=O)CC(O)CC(O)CC(O)CC(O)CC3(O)CC(O)C(C(=O)OC)C(CC(OC4OC(C)C(O)C(N)C4O)/C=C/C=C/C=C/C=C/C=C/C=C/C=C/C2C)O3)cc1 (stereo unspecified)
inactive: S. cerevisiae deletion strains, locus YOL012C, strain htz1 0.225
active: S. cerevisiae deletion strains, locus YAL013W, strain DEP1, active compounds read low 0.0566 | S. cerevisiae deletion strains, locus YBR021W, strain FUR4, active compounds read low 0.0931 | S. cerevisiae deletion strains, locus YBR229C, strain ROT2, active compounds read low 0.0524 | S. cerevisiae deletion strains, locus YCL029C, strain bik1, active compounds read low 0.0837 | S. cerevisiae deletion strains, locus YDL035C, strain GPR1, active compounds read low 0.0535 | S. cerevisiae deletion strains, locus YDL074C, strain BRE1, active compounds read low 0.0938 | S. cerevisiae deletion strains, locus YDL101C, strain DUN1, active compounds read low 0.0651 | S. cerevisiae deletion strains, locus YDL134C, strain PPH21, active compounds read low 0.0946 | S. cerevisiae deletion strains, locus YDL185W, strain tfp1, active compounds read low 0.056 | S. cerevisiae deletion strains, locus YDL192W, strain arf1, active compounds read low 0.0619 | S. cerevisiae deletion strains, locus YDR101C, strain arx1, active compounds read low 0.0612 | S. cerevisiae deletion strains, locus YDR150W, strain NUM1, active compounds read low 0.0603 | S. cerevisiae deletion strains, locus YDR162C, strain NBP2, active compounds read low 0.0526 | S. cerevisiae deletion strains, locus YDR318W, strain mcm21, active compounds read low 0.0791 | S. cerevisiae deletion strains, locus YDR388W, active compounds read low 0.0583 | S. cerevisiae deletion strains, locus YDR502C, strain sam2, active compounds read low 0.0726 | S. cerevisiae deletion strains, locus YEL061C, strain CIN8, active compounds read low 0.133 | S. cerevisiae deletion strains, locus YER110C, active compounds read low 0.11 | S. cerevisiae deletion strains, locus YER155C, strain BEM2, active compounds read low 0.0648 | S. cerevisiae deletion strains, locus YER167W, strain BCK2, active compounds read low 0.0539 | S. cerevisiae deletion strains, locus YGL078C, strain dbp3, active compounds read low 0.0564 | S. cerevisiae deletion strains, locus YGL086W, strain mad1, active compounds read low 0.0591 | S. cerevisiae deletion strains, locus YGL248W, strain PDE1, active compounds read low 0.11 | S. cerevisiae deletion strains, locus YGR078C, strain PAC10, active compounds read low 0.0538 | S. cerevisiae deletion strains, locus YGR135W, strain pre9, active compounds read low 0.0705 | S. cerevisiae deletion strains, locus YGR229C, strain SMI1, active compounds read low 0.0606 | S. cerevisiae deletion strains, locus YGR252W, strain gcn5, active compounds read low 0.194 | S. cerevisiae deletion strains, locus YHR030C, strain SLT2, active compounds read low 0.0491 | S. cerevisiae deletion strains, locus YHR079C, strain IRE1 (second series), active compounds read low 0.0787 | S. cerevisiae deletion strains, locus YHR094C, strain hxt1, active compounds read low 0.119 | S. cerevisiae deletion strains, locus YHR129C, strain ARP1, active compounds read low 0.0557 | S. cerevisiae deletion strains, locus YHR200W, strain rpn10, active compounds read low 0.0615 | S. cerevisiae deletion strains, locus YIL066C, strain RNR3, active compounds read low 0.12 | S. cerevisiae deletion strains, locus YIL073C, strain SPO22, active compounds read low 0.63 | S. cerevisiae deletion strains, locus YIL125W, strain kgd1, active compounds read low 0.0582 | S. cerevisiae deletion strains, locus YIR030C, strain dcg1, active compounds read low 0.0683 | S. cerevisiae deletion strains, locus YJL095W, strain BCK1, active compounds read low 0.0555 | S. cerevisiae deletion strains, locus YJL134W, strain LCB3, active compounds read low 0.0513 | S. cerevisiae deletion strains, locus YJL168C, strain set2, active compounds read low 0.119 | S. cerevisiae deletion strains, locus YJL187C, strain SWE1 (second series), active compounds read low 0.0564 | S. cerevisiae deletion strains, locus YJR043C, strain POL32, active compounds read low 0.0719 | S. cerevisiae deletion strains, locus YJR075W, strain HOC1, active compounds read low 0.0687 | S. cerevisiae deletion strains, locus YKL009W, strain mrt4, active compounds read low 0.0698 | S. cerevisiae deletion strains, locus YKL068W, active compounds read low 0.0536 | S. cerevisiae deletion strains, locus YKL085W, strain MDH1 (second series), active compounds read low 0.0497 | S. cerevisiae deletion strains, locus YKL085W, strain MDH1, active compounds read low 0.0497 | S. cerevisiae deletion strains, locus YKL190W, strain CNB1, active compounds read low 0.0588 | S. cerevisiae deletion strains, locus YKR001C, strain vps1, active compounds read low 0.0648 | S. cerevisiae deletion strains, locus YLR039C, strain RIC1, active compounds read low 0.0872 | S. cerevisiae deletion strains, locus YLR058C, strain SHM2, active compounds read low 0.0574 | S. cerevisiae deletion strains, locus YLR102C, strain apc9, active compounds read low 0.0963 | S. cerevisiae deletion strains, locus YLR262C, strain YPT6, active compounds read low 0.0942 | S. cerevisiae deletion strains, locus YLR268W, strain sec22, active compounds read low 0.0696 | S. cerevisiae deletion strains, locus YLR330W, strain CHS5, active compounds read low 0.0514 | S. cerevisiae deletion strains, locus YLR342W, strain FKS1 (second series), active compounds read low 0.0823 | S. cerevisiae deletion strains, locus YLR371W, strain rom2, active compounds read low 0.0741 | S. cerevisiae deletion strains, locus YLR418C, strain cdc73, active compounds read low 0.0943 | S. cerevisiae deletion strains, locus YML016C, strain PPZ1, active compounds read low 0.136 | S. cerevisiae deletion strains, locus YML032C, strain rad52, active compounds read low 0.0764 | S. cerevisiae deletion strains, locus YML124C, strain tub3, active compounds read low 0.0593 | S. cerevisiae deletion strains, locus YMR078C, strain ctf18, active compounds read low 0.0766 | S. cerevisiae deletion strains, locus YMR223W, strain ubp8, active compounds read low 0.0693 | S. cerevisiae deletion strains, locus YMR263W, strain SAP30, active compounds read low 0.0638 | S. cerevisiae deletion strains, locus YMR307W, strain GAS1, active compounds read low 0.109 | S. cerevisiae deletion strains, locus YNL067W, strain RPL9B, active compounds read low 0.0557 | S. cerevisiae deletion strains, locus YNL128W, strain TEP1, active compounds read low 0.0601 | S. cerevisiae deletion strains, locus YNL153C, strain GIM3, active compounds read low 0.0467 | S. cerevisiae deletion strains, locus YNL233W, strain BNI4, active compounds read low 0.0536 | S. cerevisiae deletion strains, locus YNL250W, strain rad50, active compounds read low 0.0761 | S. cerevisiae deletion strains, locus YNL271C, strain bni1, active compounds read low 0.0615 | S. cerevisiae deletion strains, locus YNL298W, strain CLA4, active compounds read low 0.0597 | S. cerevisiae deletion strains, locus YNL307C, strain MCK1, active compounds read low 0.0706 | S. cerevisiae deletion strains, locus YNL322C, strain KRE1, active compounds read low 0.0507 | S. cerevisiae deletion strains, locus YNR052C, strain pop2, active compounds read low 0.0636 | S. cerevisiae deletion strains, locus YOL006C, strain TOP1, active compounds read low 0.132 | S. cerevisiae deletion strains, locus YOL147C, strain pex11, active compounds read low 0.0576 | S. cerevisiae deletion strains, locus YOR061W, strain CKA2, active compounds read low 0.0583 | S. cerevisiae deletion strains, locus YOR069W, strain VPS5, active compounds read low 0.0477 | S. cerevisiae deletion strains, locus YOR136W, strain idh2, active compounds read low 0.074 | S. cerevisiae deletion strains, locus YOR144C, strain elg1, active compounds read low 0.0585 | S. cerevisiae deletion strains, locus YOR184W, strain ser1, active compounds read low 0.075 | S. cerevisiae deletion strains, locus YOR316C, strain cot1, active compounds read low 0.1 | S. cerevisiae deletion strains, locus YPL055C, strain LGE1, active compounds read low 0.0726 | S. cerevisiae deletion strains, locus YPL241C, strain CIN2, active compounds read low 0.0521 | S. cerevisiae deletion strains, locus YPR119W, strain clb2, active compounds read low 0.0662 | S. cerevisiae deletion strains, locus YPR141C, strain kar3, active compounds read low 0.0657 | S. cerevisiae deletion strains, locus YPR163C, strain tif3, active compounds read low 0.0749 | S. cerevisiae deletion strains, locus YPR167C, strain met16, active compounds read low 0.0645 | S. cerevisiae deletion strains, strain wtn01, active compounds read low 0.061 | S. cerevisiae strains, strain wild type, active compounds read low 0.0494
